Screening data from PubChem.
B2AR arrestin – qHTS assay of beta-arrestin-biased ligands of beta2-adrenergic receptor. Beta-2 adrenergic receptor (Homo sapiens), P07550. beta-arrestin recruitment to beta2AR, cell-based reporter. Potency, µM (highest dose often 46.1 µM), for the others: top-dose activation, most hits filed as activators. 330,000 tested, 0.02% active. AID 492947, 2010;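 further: potency means the concentration at half of the fitted maximal effect; 0% = DMSO controls and full agonism = EC100 isoproterenol or metaproterenol; nearly all actives have a fitted effect of over 65% in size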
a7 integrin act – qHTS for Activators of Integrin-Mediated Alleviation for Muscular Dystrophy; alpha7betagal myoblasts, beta-gal FDG fluorescence, 48 h; Potency, µM (doses to about 38.3 µM), inactives show top-dose activation, actives largely listed as activators; 350,000 tested, 0.064% active;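 further: potency means the concentration at half of the fitted maximal effect; 100% = response of the positive control SU9516; nearly all actives have a fitted effect of over 60% in size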
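alpha7betagal+/- myoblasts (passage 13, 250/well) treated 48 h at 37C with compounds at 1:260 dilution of DMSO stock. Lysed, then beta-galactosidase activity read as FDG fluorescence (ex 480/em 540) after 30 min, with pre-read for autofluorescence.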
DRD3 agonist – qHTS of D3 Dopamine Receptor Agonist: qHTS; AID 652048, 2013; D3R DiscoveRx beta-arrestin cells, luminescence, 90 min; max activation, %; D(3) dopamine receptor (Homo sapiens), P35462; 410,000 tested, 0.58% active; in the data active means max activation above about 30%; further: 0% is about no effect
Target sequence (P35462 whole entry, looked up): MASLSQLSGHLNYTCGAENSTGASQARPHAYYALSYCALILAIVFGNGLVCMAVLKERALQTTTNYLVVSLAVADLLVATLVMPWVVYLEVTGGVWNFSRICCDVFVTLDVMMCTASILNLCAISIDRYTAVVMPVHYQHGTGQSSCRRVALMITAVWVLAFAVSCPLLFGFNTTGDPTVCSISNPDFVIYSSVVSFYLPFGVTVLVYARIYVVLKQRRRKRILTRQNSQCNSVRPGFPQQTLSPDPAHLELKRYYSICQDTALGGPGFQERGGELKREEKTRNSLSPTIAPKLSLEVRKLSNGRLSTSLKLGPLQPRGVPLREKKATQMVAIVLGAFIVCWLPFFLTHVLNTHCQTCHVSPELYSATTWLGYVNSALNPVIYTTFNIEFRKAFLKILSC
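Agonist mode: compounds and dopamine controls were applied to plated cells for 90 min at 37 degrees C after an overnight attachment at 1500 cells/well. Luminescent read-out followed 30 - 60 minutes at room temperature with DiscoveRx detection reagent.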
IDH1 R132H inh – qHTS for Inhibitors of mutant isocitrate dehydrogenase 1 (IDH1): qHTS; Potency, µM (highest dose often 76.6 µM), inactives show at the highest dose activity change, negative = inhibition, actives largely listed as inhibitors; Isocitrate dehydrogenase [NADP] cytoplasmic (Homo sapiens), O75874; 390,000 tested, 0.093% active; IDH1-R132H enzyme, NADPH consumption, diaphorase/resazurin fluorescence; further: potency means the concentration at half of the fitted maximal effect; on the % scale 0 is the no-effect control and ±100 the full control effect; nearly all actives have a fitted effect of over 65% in size
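IDH1-R132H (0.5 ug/mL dispensed) in pH 7.5 Tris buffer was preincubated 30 min with compound, then given a substrate mix of 0.016 mM NADPH and 2 mM alpha-KG for 80 min at room temperature; remaining NADPH was read by diaphorase/resazurin fluorescence.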
D3 antag – qHTS of D3 Dopamine Receptor Antagonist: qHTS; D3R cells, DiscoveRx beta-arrestin luminescence, antagonist mode; hits give low values; 360,000 tested, 2.5% active; max response, negative = inhibition, %; AID 652054, 2013; in the data active means max response below about -50%; inconclusive means no clear call, values can overlap the other calls; further: on the % scale 0 is the no-effect control and ±100 the full control effect
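Cells expressing the human receptor were seeded at 1500 cells/well, incubated overnight at 37 degrees C in 5% CO2, then exposed to library compounds with dopamine controls for 90 minutes at 37 degrees C before luminescent detection.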
* = called active by the depositor; u = inconclusive; x = no result given; ! = not active in a repeat; [ ] = another dose, or the depositor's remark. The list is not random: actives were taken first. Their share in the collection is about 2.9%. Unless noted, the call rests on the fitted dose curve; in most records, active means well fitted curve in the direction sought with a large enough effect; inconclusive means small, poorly fitted or top-dose-only effect, or another doubt; inactive means no such curve, though single readings can be large; an effect the other way counts as inactive or inconclusive.

SMILES	B2AR arrestin	a7 integrin act	DRD3 agonist	IDH1 R132H inh	D3 antag
CC(C)NCCCCOc1cccc(Br)c1	-1.3%	-9.2%	-37.7	2.9%	u
COc1ccc(-n2nc([N+](=O)[O-])c(=NC3CCN(Cc4ccccc4)CC3)n2O)cc1	-0.1%	0.0%	-12.4	8.8%	-50.7*
O=C(NC1CC2CCC(C1)N2Cc1ccccc1)c1ccccc1Cl (configuration not stated)	0.2%	6.0%	-17.5	1.3%	-88.9*
CN(C)c1ccc(CN2CCC(C(=O)NC(c3ccc(F)cc3)c3ccc4ccccc4n3)CC2)cc1 (configuration not stated)	x	x	-23.1	x	-81.9*
CN(CCO)CC(O)CN(c1ccccc1)c1ccccc1 (configuration not stated)	-0.2%	-13.2%	0.1	2.0%	-50.7*
COc1cccc(C=Nc2cc(C)cc(C)c2)c1O	-0.2%	8.0%	-1.5	8.7%	-17.3
CCOC(=O)C1CCCN(C/C=C/c2ccccc2[N+](=O)[O-])C1 (configuration not stated)	0.5%	-31.7%	-30.0	9.6%	-64.0*
O=[N+]([O-])c1ccc(O)c(/C=N/Nc2ccc(Cl)nn2)c1	7.5%	-37.6%	-31.1	-0.7%	-84.1*
COc1cc(C(C)=O)ccc1Oc1ncnc2c1cnn2-c1ccc(C)c(C)c1	0.0%	-4.7%	14.7	3.9%	58.7
COc1ccc(S(=O)(=O)N2CCC(C(=O)NCc3ccncc3)CC2)cc1Cl	-0.3%	u	-2.1	6.1%	-5.9
Cn1c(Cc2csc(N)n2)nnc1SCC(=O)NC1CCCCC1	0.1%	11.8%[1.53 µM]	8.6	-0.3%	-57.4*
COc1ccc(C(=O)NCCSCc2ccccc2)cc1OC	0.0%	-7.3%	11.0	-0.6%	-51.1*
CN(NC(=O)C(C)(C)C)c1nc(-c2ccccc2)nnc1C(F)(F)F	-0.3%	5.9%	-0.1	1.7%	0.0
COc1ccc(C2C(C(=O)NCc3ccco3)c3ccccc3C(=O)N2C)cc1 (configuration not stated)	0.2%	-13.7%	-0.4	3.2%	0.6
COc1ccc(N2CCN(Cc3cc4c(cc3O)CCC4)CC2)cc1	0.3%	12.0%[7.66 µM]	-4.6	3.2%	-87.3*
COc1c2ccoc2c(OC[C@@H](OC(C)=O)C(C)(C)O)c2oc(=O)ccc12	0.0%	35.3%	48.1*	11.5%	30.3
CCOC(=O)c1[nH]cnc1C(=O)NC1CCN(C(=O)OC(C)(C)C)CC1	0.0%	-40.6%	33.8*	-12.5%	10.9
COc1ccc(C)cc1NC(=O)CCN1CCN(c2ccccc2)CC1	0.2%	16.6%	39.3*	6.7%	u
COc1cc(SC)ccc1C(=O)OCC(=O)N1CCN(C(C)=O)CC1	-1.5%	0.0%	-11.3	1.6%	-64.5*
CC1(C)NC(=O)N(CC(O)COc2cc3ccccc3cc2C(=O)N2CCCCC2)C1=O (configuration not stated)	-1.0%	1.1%	-5.1	-0.7%	2.9
Cc1ccc(CN2C(=O)N(c3ccc(C)c(Cl)c3)S(=O)(=O)c3ccccc32)cc1	x	x	-1.2	12.5%	x
OC(COc1ccc(Cl)cc1)CN1CCCCC1 (configuration not stated)	-0.7%	15.2%	-20.3	4.0%	-54.8*
CC(C)(C)OC(=O)N1CCC(c2c(C(=O)N3CCOCC3)cnn2-c2cccc(F)c2)CC1	x	x	73.9*	9.6%	x
CN1C[C@@H]2[C@@H]3C(=O)N(Cc4ccccc4)C(=O)[C@@H]3[C@](C)(C1=O)N2C(=O)c1ccc(F)cc1	x	-11.3%	21.6	-0.7%	20.7
COc1cc(NC(=S)NC(=O)CCc2ccccc2)cc(OC)c1	6.7%	-12.4%	-11.6	8.7%	-52.5*
SMILES	B2AR arrestin	a7 integrin act	DRD3 agonist	IDH1 R132H inh	D3 antag
Cc1ccc(C)c(Cn2c(=O)n(CCCC(=O)NCCc3ccc(Cl)cc3)c(=O)c3ccccc32)c1	x	x	-7.0	3.5%	x
CCCCS(=O)(=O)N1CCCC(C(=O)NCCc2ccccc2)C1 (configuration not stated)	-0.9%	7.08µM*	12.9	-2.6%	2.9
CCOC(=O)N1CCc2c(sc(NCc3cccc(F)c3)c2C(=O)Nc2ccc(OCC)cc2)C1	x	x	-6.6	-10.8%	x
CC1CC(C)CN(CCCNC(=O)c2ccc3c(c2)N(Cc2ccccc2)C(=O)c2ccccc2S3=O)C1 (configuration not stated)	1.7%	-44.6%	-19.7	4.0%	-72.5*
COc1ccc(-c2nc3cc(C(C)C)ccc3o2)cc1NC(=O)COc1ccc(C)cc1C	x	x	0.0	-6.1%	x
COc1ccc(OC)c2c1CCC2=O	-0.2%	9.6%	3.1	2.2%	-52.0*
Cc1ccc2c(c1)c1c(n2CC(O)CNC(C)(C)C)CCCC1 (configuration not stated)	0.2%	-7.9%	8.2	2.5%	15.3
Clc1cccc(Nc2ncnc3c2nc2n3CCCCC2)c1	x	x	6.7	-17.9%	x
COc1ccc(C)cc1S(=O)(=O)N(CC(=O)N1CCOCC1)c1cc(C)cc(C)c1	5.4%	0.0%	-0.9	1.7%	-4.2
CN(C)CCOc1ccc(-c2c(-c3ccccc3)sc3ccccc23)cc1	0.3%	-43.1%	-22.7	8.1%	-16.5
COc1ccc(CN2CCN(CCCc3ccccc3)CC2)c(OC)c1	0.3%	x	x	x	x
CC(=O)Nc1ccc(NC(=O)Cn2cnc3c(cnn3C(C)(C)C)c2=O)cc1	-0.3%	-20.1%	-6.1	1.4%	18.8
COc1ccc(CNCc2ccccc2C(F)(F)F)cc1	0.2%	8.2%	-9.7	6.0%	-10.9
CCOC(=O)c1c(C)n(CCNC(C)=O)c2ccc(OC)cc12	0.0%	-4.5%	4.9	5.9%	19.1
CCOC(=O)c1c(-c2ccccc2)oc2ccc(O)cc12	-0.2%	-24.8%	6.9	4.9%	2.9
COc1ccccc1C(=O)NNC1=C(C(=O)C(F)(F)F)CCC1	0.7%	-23.9%	-34.1	0.5%	-57.0*
COc1cc(N=Nc2ccccc2C(=O)O)ccc1O	-0.2%	8.6%	-5.0	5.0%	-57.9*
Cc1cc2nc(-c3ccc(OCc4ccccc4C)cc3)cc(C(F)(F)F)n2n1	x	x	0.9	9.1%	x
CCN(CC)C(=O)C1CCN(Cc2cccc(OCc3ccccc3)c2)CC1	0.4%	-11.5%	1.1	4.4%	-61.1*
